Results taken from PubChem BioAssay (NCATS).
Where “and” joins values, the source holds several entries; their conditions need not be identical. Equal values may be shown once. Results filed as inconclusive are left out. Calls of active or inactive are those of the source. The call rests on the fitted dose curve; in most records, active means well fitted inhibition curve with a large enough effect; inconclusive means small, poorly fitted or top-dose-only effect; inactive means flat fitted curve, though single readings scatter.

Legend:
[1] = test system: P94_40; experiment: qHTS profiling for inhibitors of Plasmodium falciparum proliferation (AID 504749);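 further: 0% = DMSO vehicle and full inhibition = artemisinin control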; details: P. falciparum in erythrocytes, SYBR Green DNA, 72 h; series mostly up to 28.7 µM
Procedure, shortened: (§1)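 P. falciparum-infected erythrocytes (0.3% parasitemia, 2.5% hematocrit) incubated with compound 72 h at 37 C, 5% CO2. Parasite DNA detected by SYBR Green after lysis, overnight at room temperature; normalised to 0.29 uM artemisinin and DMSO.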

[2] = test system: PAD; experiment: as above; details: P. falciparum in erythrocytes, SYBR Green DNA, 72 h; series mostly up to 28.7 µM
Procedure, shortened: as §1

[3] = test system: PC15; experiment: as above; details: P. falciparum in erythrocytes, SYBR Green DNA, 72 h; series mostly up to 28.7 µM
Procedure, shortened: as §1

[4] = test system: PC26; experiment: as above; details: P. falciparum in erythrocytes, SYBR Green DNA, 72 h; series mostly up to 28.7 µM
Procedure, shortened: as §1

[5] = test system: PC49; experiment: as above; details: P. falciparum in erythrocytes, SYBR Green DNA, 72 h; series mostly up to 28.7 µM
Procedure, shortened: as §1

[6] = test system: SC27B; experiment: as above; details: P. falciparum in erythrocytes, SYBR Green DNA, 72 h; series mostly up to 28.7 µM
Procedure, shortened: as §1

[7] = test system: TAB109; experiment: as above; details: P. falciparum in erythrocytes, SYBR Green DNA, 72 h; series mostly up to 28.7 µM
Procedure, shortened: as §1

[8] = test system: TAB113; experiment: as above; details: P. falciparum in erythrocytes, SYBR Green DNA, 72 h; series mostly up to 28.7 µM
Procedure, shortened: as §1

[9] = test system: TAB165; experiment: as above; details: P. falciparum in erythrocytes, SYBR Green DNA, 72 h; series mostly up to 28.7 µM
Procedure, shortened: as §1

[10] = test system: W2; experiment: as above; details: P. falciparum in erythrocytes, SYBR Green DNA, 72 h; series mostly up to 28.7 µM
Procedure, shortened: as §1

[11] = test system: CRL-7250; experiment: Cytotoxic Profiling of Annotated Libraries Using Quantitative High-Throughput Screening (AID 1296008); details: Five cell lines viability, CellTiter-Glo ATP luminescence, 48-72 h; max response: active compounds read low; on max response: on the % scale 0 is the no-effect control and ±100 the full control effect
Procedure, shortened: (§2)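 Cells exposed to compounds for 48 or 72 hr at 37 degrees Celsius. Viability read as ATP-coupled luminescence with CellTiter-Glo after 10 min at room temperature.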

[12] = test system: HEK293; experiment: as above; details: Five cell lines viability, CellTiter-Glo ATP luminescence, 48-72 h; max response: active compounds read low
Procedure, shortened: as §2

[13] = test system: HaCat; experiment: as above; details: Five cell lines viability, CellTiter-Glo ATP luminescence, 48-72 h; max response: active compounds read low
Procedure, shortened: as §2

[14] = test system: KB-3-1; experiment: as above; details: Five cell lines viability, CellTiter-Glo ATP luminescence, 48-72 h; max response: active compounds read low
Procedure, shortened: as §2

[15] = test system: NIH3T3; experiment: as above; details: Five cell lines viability, CellTiter-Glo ATP luminescence, 48-72 h; max response: active compounds read low
Procedure, shortened: as §2

[16] = test system: HEK293T; experiment: qHTS assay to identify novel small-molecules to repurpose for Merkel cell carcinoma treatment (AID 1296009); details: MCC and control cell lines, CellTiter-Glo viability, 72 h; at 44.8 µM (top of the series) unless noted; on activity change, negative = cytotoxicity: on the % scale 0 is the no-effect control and ±100 the full control effect
Procedure, shortened: (§3)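 Cells were treated for 72 hr at 37 degree celsius with compounds in 8- or 11-point dose response. Viability was read by CellTiter-Glo luminescence, normalized to no-cell (cytotoxicity) and DMSO controls.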

[17] = test system: MCC-13; experiment: as above; details: MCC and control cell lines, CellTiter-Glo viability, 72 h; series mostly up to 46 µM
Procedure, shortened: as §3

[18] = test system: MCC-26; experiment: as above; details: MCC and control cell lines, CellTiter-Glo viability, 72 h; series mostly up to 46 µM
Procedure, shortened: as §3

[19] = test system: MKL-1; experiment: as above; details: MCC and control cell lines, CellTiter-Glo viability, 72 h; series mostly up to 46 µM
Procedure, shortened: as §3
Further: nearly all actives have a fitted effect of over 60% in size.

CCC(=O)c1c(O)cc(O)cc1O
inactive: Potency [1] | Potency [2] | Potency [3] | Potency [4] | Potency [5] | Potency [6] | Potency [7] | Potency [8] | Potency [9] | Potency [10] | max response [11] 1.93% | outcome [12] | max response [13] 3.62% | max response [14] -16.9% | max response [15] 0.801% | outcome [16] | Potency [17] | Potency [18] | Potency [19]

C[C@]12C=CC(=O)C=C1[C@@H](F)C[C@@H]1[C@@H]2[C@@H](O)C[C@@]2(C)[C@H]1CC[C@]2(O)C(=O)CO
inactive: max response [11] 1.95% | max response [12] -9.41% | max response [13] -4.4% | max response [14] 8% and -2.32% | max response [15] -3.51% | Potency [17] | Potency [18] | Potency [19]

O=c1ccc2ccccc2o1
inactive: Potency [1] | Potency [2] | Potency [3] | Potency [4] | Potency [5] | Potency [6] | Potency [7] | Potency [8] | Potency [9] | Potency [10] | outcome [11] | outcome [12] | max response [13] -0.31% | max response [14] -9.75% | outcome [15] | outcome [16] | Potency [17] | Potency [18] | Potency [19]

CC1(C)O[C@@H]2C[C@H]3[C@@H]4C[C@H](F)C5=CC(=O)CC[C@]5(C)[C@H]4[C@@H](O)C[C@]3(C)[C@]2(C(=O)CO)O1
inactive: max response [11] 2.33% | outcome [12] | max response [13] -7.7% | max response [14] 28% | max response [15] 0.0351% | outcome [16] | Potency [17] | Potency [18] | Potency [19]

Cc1cc(=O)n(-c2ccccc2)n1C
inactive: Potency [1] | Potency [2] | Potency [3] | Potency [4] | Potency [5] | Potency [6] | Potency [7] | Potency [8] | Potency [9] | Potency [10] | max response [11] 2.86% | max response [12] -47.4% | max response [13] -15.6% | max response [14] 3.76% | max response [15] -41.4% | Potency [17] | Potency [18] | Potency [19]

C[C@]12CCC(=O)C=C1CC[C@H]1[C@@H]3CC[C@](O)(C(=O)CO)[C@@]3(C)C[C@H](O)[C@@]12F
inactive: Potency [1] | Potency [2] | Potency [3] | Potency [4] | Potency [5] | Potency [6] | Potency [7] | Potency [9] | Potency [10] | max response [11] -14.8% | max response [12] -5.58% | max response [13] -3.35% | max response [14] 18.3% and -1.2% | outcome [15] | Potency [17] | Potency [18] | Potency [19]

NC[C@H]1O[C@H](O[C@H]2[C@H](O[C@@H]3O[C@H](CO)[C@@H](O)[C@H]3O)C(O)[C@H](N)C[C@@H]2N)[C@H](N)[C@@H](O)[C@@H]1O (stereo partly drawn)
inactive: max response [11] -0.227% | max response [12] 0.11% | max response [13] -0.678% | max response [14] -2.19% | outcome [15] | activity change, negative = cytotoxicity [17] 8.98% [at 9.22 µM] | activity change, negative = cytotoxicity [18] 5.57% [at 9.22 µM] | activity change, negative = cytotoxicity [19] 2.77% [at 9.22 µM]
